Assay results: article PMC4336329 (PLoS ONE, 2015)
Screen size: about 310,000 compounds; about 14,000 (4.5%) showed an effect of 50% or more. Effects have a minus sign here. The entries come from a sample that favours strong results as a whole.

These compounds were tested against human ether-à-go-go-related gene (hERG) potassium channel (human, UniProt Q12809) (assay: primary screen, population patch clamp on CHO cells stably expressing hERG; higher = less effect of the substance).
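Note: peak tail current of the secondary pulse compared with the same well before compound.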

Chain of human ether-à-go-go-related gene (hERG) potassium channel (Q12809 whole entry, looked up): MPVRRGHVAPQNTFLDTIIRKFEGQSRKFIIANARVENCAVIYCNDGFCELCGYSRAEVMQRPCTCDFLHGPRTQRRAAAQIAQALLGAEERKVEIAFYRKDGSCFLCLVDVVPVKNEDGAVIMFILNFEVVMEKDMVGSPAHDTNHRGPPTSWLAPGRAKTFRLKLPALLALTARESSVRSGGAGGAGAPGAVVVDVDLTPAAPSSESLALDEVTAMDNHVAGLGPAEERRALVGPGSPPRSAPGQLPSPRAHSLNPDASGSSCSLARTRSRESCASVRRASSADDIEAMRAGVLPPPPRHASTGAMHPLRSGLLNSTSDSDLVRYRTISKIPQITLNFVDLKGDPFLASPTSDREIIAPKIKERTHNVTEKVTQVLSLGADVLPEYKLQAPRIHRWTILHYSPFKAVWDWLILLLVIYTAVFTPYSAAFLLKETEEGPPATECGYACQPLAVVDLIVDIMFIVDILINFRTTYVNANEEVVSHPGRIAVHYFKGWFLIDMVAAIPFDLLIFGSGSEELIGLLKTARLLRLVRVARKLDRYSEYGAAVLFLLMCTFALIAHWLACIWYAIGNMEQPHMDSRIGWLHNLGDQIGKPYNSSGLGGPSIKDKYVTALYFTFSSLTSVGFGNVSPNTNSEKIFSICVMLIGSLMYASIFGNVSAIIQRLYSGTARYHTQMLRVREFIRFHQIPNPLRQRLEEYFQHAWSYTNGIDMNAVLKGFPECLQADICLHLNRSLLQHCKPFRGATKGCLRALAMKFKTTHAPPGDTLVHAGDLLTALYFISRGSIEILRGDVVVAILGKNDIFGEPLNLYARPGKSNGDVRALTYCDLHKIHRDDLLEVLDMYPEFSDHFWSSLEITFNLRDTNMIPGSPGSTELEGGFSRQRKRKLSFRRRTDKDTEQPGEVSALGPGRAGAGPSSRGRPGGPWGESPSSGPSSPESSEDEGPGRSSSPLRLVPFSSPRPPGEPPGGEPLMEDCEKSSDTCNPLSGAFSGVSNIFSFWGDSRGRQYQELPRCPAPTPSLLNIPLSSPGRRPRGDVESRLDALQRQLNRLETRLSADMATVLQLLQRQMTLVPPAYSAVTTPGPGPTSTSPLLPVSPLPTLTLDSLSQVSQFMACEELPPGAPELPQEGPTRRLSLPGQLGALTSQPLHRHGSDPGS

Point of comparison: `CN(Cc1ccccc1)C(=O)c1cc(S(=O)(=O)N2CCOCC2)cn1C`, “hERG current change (%, negative = inhibition) at 10uM” value -7.13%. Against it:
- CCOc1cc(/C=C2/C(=N)N3N=C(C)SC3=NC2=O)ccc1OS(=O)(=O)c1ccc(C)cc1 — higher, 0.16%
- COc1ccc(NC(=O)Cn2c(=O)n(-c3ccccc3)c(=O)c3sccc32)c(OC)c1 — higher, 0.835%
- CCOC(=O)c1c(NC(=O)c2cccs2)sc(C)c1C — higher, 3.46%
- CCOC(=O)c1c(-c2ccc(-c3ccccc3)cc2)csc1NC(=O)CCN1CCOCC1 — higher, 13.8%
- CCOC(=O)c1sc(NC(=O)CCN2CCN(CC)CC2)c(C(=O)OCC)c1C — lower, -88.9%
- CCOC(=O)c1c(-c2ccc(OC)cc2)csc1NC(=O)CCN1CCOCC1 — lower, -53.2%
- CCOC(=O)c1c(-c2ccc(C)cc2)csc1NC(=O)CCN1CCOCC1 — lower, -42.1%
- CCOC(=O)c1c(NC(=O)c2cccs2)sc(C(=O)N(C)C)c1C — lower, -10.9%
- CCOC(=O)c1c(NC(=O)c2cccs2)sc(C(=O)N2CCOCC2)c1C — lower, -55.5%
- CCOC(=O)c1sc(NC(=O)CCN2CCCCCC2)c(C(=O)OCC)c1C — lower, -24.7%
- CCOC(=O)c1sc(NC(=O)CCN2CCN(C)CC2)c(C(=O)OCC)c1C — lower, -79%
- CCOC(=O)c1sc(NC(=O)CCN2CCC(C)CC2)c(C(=O)OCC)c1C — higher, 9%
- CCOC(=O)c1sc(NC(=O)CCN2CC(C)OC(C)C2)c(C(=O)OCC)c1C.O=C(O)C(=O)O (centres unmarked) — higher, 13.9%
- CCOC(=O)c1sc(NC(=O)CCN2CCOCC2)c(C(=O)OCC)c1C — higher, -2.58%
- NS(=O)(=O)c1ccc(CNC(=O)CSc2ccccc2)cc1 — higher, 14.5%
- CCOC(=O)C(=NC(C)CC)NNc1cccc(C(F)(F)F)c1 (centres unmarked) — higher, -1.86%
- O=C(c1ccc([N+](=O)[O-])cc1[N+](=O)[O-])N1CCCC1 — higher, 5.62%
- Fc1cc(Br)ccc1NC(=S)Nc1cccnc1 — higher, 0.43%
- COc1ccc(C(=O)O)cc1S(=O)(=O)NC(C)C12CC3CC(CC(C3)C1)C2 (centres unmarked) — higher, 1.27%
- O=C(NC1CCCCCC1)c1c(O)c2ccccc2[nH]c1=O — higher, 8.34%
- CCOC(=O)c1ccc(NC(=O)CCc2nc(-c3ccc(C)cc3)no2)cc1 — higher, 5.14%
- Cc1cccc(OCC(=O)NCc2cc(C)nc3ccccc23)c1 — lower, -9.05%
- O=c1cc(CCl)[nH]c2nc3ccccc3n12 — higher, -6.02%
- CCC(C)n1c(SCc2ccc([N+](=O)[O-])cc2)nc2ccsc2c1=O (centres unmarked) — lower, -11.6%
- CN1CCN(c2nc(-c3ccc(Cl)s3)cs2)CC1 — higher, -3.91%
- O=c1oc(-c2ccc([N+](=O)[O-])cc2)nc2ccccc12 — higher, 18.2%
- CCOC(=O)c1c(NC(=O)CSc2cccc[n+]2[O-])sc(C(=O)Nc2ccccc2)c1C — lower, -30.1%
- CCOC(=O)c1sc(NC(=O)CN2CCCC2)c(C(=O)OCC)c1C — higher, -6.37%
- CCOC(=O)c1c(NC(=O)CN2CCN(C)CC2)sc(C(=O)Nc2ccccc2)c1C — lower, -58.9%
- Cc1ccc(NC(=O)CSCC(=O)OC(C)C(=O)Nc2ccc(S(N)(=O)=O)cc2)c(C)c1 (centres unmarked) — higher, 5.08%
- COc1ccc(F)cc1C(=O)C1CCCN(C(=O)c2ocnc2C)C1 (centres unmarked) — lower, -10.1%
- O=C(NC1CCCC1)C(=O)N(Cc1cccnc1)C(C(=O)NC1CCCC1)c1ccco1 (centres unmarked) — higher, 19.6%
- O=C(CN1CCN(c2ccccc2F)CC1)c1ccc2cc[nH]c2c1 — lower, -82.9%
- O=C(CN1CCN(c2ccccc2F)CC1)c1ccc(O)c(O)c1 — lower, -70.7%
- O=C(CN1CCN(c2ccccc2F)CC1)c1ccc(O)cc1O — higher, 14.2%
- O=C(CN1CCOCC1)c1ccc2cc[nH]c2c1 — higher, 8.82%
- O=C(CN1CCN(c2ccccc2)CC1)c1ccc2cc[nH]c2c1 — higher, 11.4%
- O=C(CN1CCN(c2ccccc2F)CC1)c1ccc2c(c1)OCO2 — lower, -10.3%
- CC(=O)Cc1nsc(NC(=O)c2ccc(-c3cc(C(F)(F)F)ccc3Cl)o2)n1 — higher, 22.7%
- O=C(c1cccnc1)N1CCN(S(=O)(=O)c2ccc3ccccc3c2)CC1 — lower, -34.9%
- CC(CNC(=O)c1ccc(Br)o1)NC(=O)c1ccc(Br)o1 (centres unmarked) — higher, -0.676%
- CC1CCCCC1NC(=O)COC(=O)CCC(=O)c1cccs1 (centres unmarked) — higher, 17.3%
- CCn1c(Cn2nnc(-c3ccccc3)n2)nnc1SCC(=O)Nc1ccccc1 — lower, -7.39%
- CC(C)Oc1ccc(NC(N)=O)cc1 — higher, 1.14%
- COCCN=C1Sc2nc3ccc(C)cc3cc2CN1Cc1cccs1 — lower, -11.1%
- CCC(C)N=C1Sc2nc3ccc(C)cc3cc2CN1CCOC (centres unmarked) — lower, -79%
- CCOc1ccc(N=C2Sc3nc4ccc(C)cc4cc3CN2CCOC)cc1 — higher, 41.4%
- COCCN=C1Sc2nc3ccc(C)cc3cc2CN1Cc1ccco1 — lower, -61%
- COCCN=C1Sc2nc3c(C)cccc3cc2CN1Cc1ccco1 — higher, 8.49%
- COCCN1Cc2cc3cc(C)ccc3nc2SC1=Nc1ccc(OC)cc1 — higher, 7.73%
- CCNC(=O)CSc1nnc(-c2cccc(S(=O)(=O)N(CC)CC)c2)n1CCc1ccccc1 — lower, -9.82%
- Cn1ccc(C(=O)Nc2ccc3c(c2)OCCO3)n1 — higher, 21.9%
- O=C(NN1CCOCC1)c1cn(-c2ccccc2)nc1-c1cccs1 — higher, -1.47%
- COC(=O)c1nc(NC(=O)c2ccccc2)n[nH]1 — lower, -9.58%
- O=C(C1=NN[C@@H]2C(=O)N(c3cccc(F)c3)C(=O)[C@H]12)C(c1ccccc1)c1ccccc1 — lower, -19.2%
